For part of these data: Results with a measured potency or affinity are listed apart. Calls of active or inactive are those of the source. Unless noted, the rule behind the calls is not given here.
Legend:
[1] = antimalarial activity against Dd2 strain (AID 2302;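 active = growth inhibition above 50% at the single 2 µM test dose, taken to imply half-maximal potency below 2 µM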;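 note: 0% = DMSO untreated growth and 100% = chloroquine plus artemisinin killed control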); conditions: P. falciparum Dd2 in RBCs, LDH growth readout, 72 h; at 2 µM; active compounds read high
[2] = human hepatoma cell viability loss – ATP luminescence, cytotoxicity control for P. falciparum antimalarial project, primary screen (AID 2303;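 active = inhibition above 50%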;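 note: 0% = DMSO wells and 100% = digitonin-killed cells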); conditions: HepG2 viability, 24-48 h, at 10 µM, active compounds read high
[3] = molecular target: L-lactate dehydrogenase (Plasmodium falciparum (isolate CDC / Honduras)) (UniProt Q27743); assay: PfLDH activity inhibition – cell lysate, 3D7 strain, counter-screen for P. falciparum growth inhibition project (AID 2304);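 note: 0% = vehicle and 100% = reference inhibitor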; conditions: P. falciparum 3D7 crude extract, LDH APAD/NBT absorbance; at 2 µM; active compounds read high
Sequence of L-lactate dehydrogenase (Plasmodium falciparum (isolate CDC / Honduras)) (Q27743 whole entry, looked up): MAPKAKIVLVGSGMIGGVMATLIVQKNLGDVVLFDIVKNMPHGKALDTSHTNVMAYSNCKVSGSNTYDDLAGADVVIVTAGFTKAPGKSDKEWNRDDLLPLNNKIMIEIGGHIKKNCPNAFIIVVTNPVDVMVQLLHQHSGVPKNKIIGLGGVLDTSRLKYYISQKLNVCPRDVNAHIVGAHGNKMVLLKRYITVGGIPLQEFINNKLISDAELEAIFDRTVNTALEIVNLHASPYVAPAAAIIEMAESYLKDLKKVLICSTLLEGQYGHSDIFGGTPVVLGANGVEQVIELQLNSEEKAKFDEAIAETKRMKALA

[4] = inhibition of 3D7 malaria parasite growth – strain 3D7 (AID 2306);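 note: 0% = DMSO wells and 100% = chloroquine plus artemisinin control wells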; conditions: P. falciparum 3D7 erythrocytic growth, LDH absorbance, 72 h; at 2 µM; active compounds read high
[5] = molecular target: Calcium-dependent protein kinase 1 (Plasmodium falciparum (isolate 3D7)) (UniProt P62344); assay: PfCDPK1 kinase inhibitors, biochemical, TCAMS library (AID 1159585; cut-off not given, nearly all actives have IC50 up to about 0.98 µM;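 note: inhibitors leave more ATP so luminescence rises with inhibition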); conditions: recombinant PfCDPK1, Kinase-Glo ATP depletion luminescence
Sequence of Calcium-dependent protein kinase 1 (Plasmodium falciparum (isolate 3D7)) (P62344 whole entry, looked up): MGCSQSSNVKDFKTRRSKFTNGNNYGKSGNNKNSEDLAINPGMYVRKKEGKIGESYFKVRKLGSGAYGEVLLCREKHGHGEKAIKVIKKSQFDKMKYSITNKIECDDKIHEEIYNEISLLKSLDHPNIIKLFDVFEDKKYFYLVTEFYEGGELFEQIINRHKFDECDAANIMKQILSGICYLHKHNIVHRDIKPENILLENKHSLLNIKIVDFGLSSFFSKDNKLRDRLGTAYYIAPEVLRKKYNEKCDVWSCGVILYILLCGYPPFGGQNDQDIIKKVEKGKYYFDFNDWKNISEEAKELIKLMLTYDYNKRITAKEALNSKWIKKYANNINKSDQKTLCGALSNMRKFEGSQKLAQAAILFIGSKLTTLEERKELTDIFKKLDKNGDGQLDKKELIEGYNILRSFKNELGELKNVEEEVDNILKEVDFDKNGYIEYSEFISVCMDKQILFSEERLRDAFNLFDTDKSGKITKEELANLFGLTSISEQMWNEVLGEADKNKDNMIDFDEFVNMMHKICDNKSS

[6] = molecular target: Plasmodium falciparum protein kinase 6 (PK6, PF3D7_1337100) (UniProt Q8IDW1); assay: PfPK6 kinase inhibitors, biochemical, TCAMS library (AID 1159586); conditions: recombinant PfPK6, Kinase-Glo ATP depletion luminescence
Sequence of Plasmodium falciparum protein kinase 6 (PK6, PF3D7_1337100) (Q8IDW1 1-305): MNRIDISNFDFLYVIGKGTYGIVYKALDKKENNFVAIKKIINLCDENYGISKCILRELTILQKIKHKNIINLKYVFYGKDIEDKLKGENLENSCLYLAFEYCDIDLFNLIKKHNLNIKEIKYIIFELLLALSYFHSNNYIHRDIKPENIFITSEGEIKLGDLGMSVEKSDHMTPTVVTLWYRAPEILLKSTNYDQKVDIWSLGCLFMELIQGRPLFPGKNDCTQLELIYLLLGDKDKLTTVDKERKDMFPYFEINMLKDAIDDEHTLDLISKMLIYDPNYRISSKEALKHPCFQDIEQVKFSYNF

[7] = molecular target: Protein kinase 7 (PK7), Plasmodium falciparum 3D7 (PF3D7_0213400) (UniProt Q7YTF7); assay: inhibition of Plasmodium PK7 catalytic activity – biochemical, TCAMS antimalarial set, Kinase-Glo luminescence (AID 1159587); conditions: recombinant PfPK7, Kinase-Glo ATP depletion luminescence
Sequence of Protein kinase 7 (PK7), Plasmodium falciparum 3D7 (PF3D7_0213400) (Q7YTF7 1-343): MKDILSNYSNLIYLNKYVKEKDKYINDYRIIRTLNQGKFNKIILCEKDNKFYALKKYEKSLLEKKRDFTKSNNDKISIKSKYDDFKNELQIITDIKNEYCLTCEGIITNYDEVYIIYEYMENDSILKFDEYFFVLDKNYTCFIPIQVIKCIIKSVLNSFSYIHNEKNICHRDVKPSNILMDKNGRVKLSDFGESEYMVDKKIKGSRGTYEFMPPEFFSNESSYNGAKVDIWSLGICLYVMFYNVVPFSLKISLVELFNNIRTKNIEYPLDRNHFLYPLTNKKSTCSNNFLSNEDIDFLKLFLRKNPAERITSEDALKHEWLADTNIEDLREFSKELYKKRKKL

[8] = molecular target: Calcium-dependent protein kinase 4 (Plasmodium falciparum (isolate 3D7)) (UniProt Q8IBS5); assay: PfCDPK4 kinase inhibitors, biochemical, TCAMS library (AID 1159588; cut-off not given, nearly all actives have IC50 up to about 0.91 µM); conditions: recombinant PfCDPK4, Kinase-Glo ATP depletion luminescence
Sequence of Calcium-dependent protein kinase 4 (Plasmodium falciparum (isolate 3D7)) (Q8IBS5 whole entry, looked up): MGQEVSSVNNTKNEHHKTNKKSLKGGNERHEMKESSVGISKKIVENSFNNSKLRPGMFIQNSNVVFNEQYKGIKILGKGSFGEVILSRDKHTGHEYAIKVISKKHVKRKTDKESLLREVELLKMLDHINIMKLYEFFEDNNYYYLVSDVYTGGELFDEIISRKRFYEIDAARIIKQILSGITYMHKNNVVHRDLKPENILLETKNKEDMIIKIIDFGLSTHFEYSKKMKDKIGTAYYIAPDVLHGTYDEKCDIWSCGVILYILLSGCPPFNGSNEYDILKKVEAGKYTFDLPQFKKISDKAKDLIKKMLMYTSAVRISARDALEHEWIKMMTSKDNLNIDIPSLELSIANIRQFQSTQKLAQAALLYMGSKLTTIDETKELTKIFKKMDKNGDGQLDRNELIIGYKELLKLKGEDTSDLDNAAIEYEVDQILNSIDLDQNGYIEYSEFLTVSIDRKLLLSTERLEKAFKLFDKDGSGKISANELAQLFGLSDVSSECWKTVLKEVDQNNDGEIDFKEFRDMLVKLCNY

| SMILES | growth inhibition [1] | inhibition [2] | inhibition [3] | growth inhibition [4] | outcome [5] | outcome [6] | outcome [7] | outcome [8] |
| --- | --- | --- | --- | --- | --- | --- | --- | --- |
| COc1ccc(-c2cccc(NC(=O)c3cccc(C#N)c3)c2)cc1CNC(C)C | 51% (active) | 22% (inactive) | 0% (inactive) | 101% (active) | inactive | inactive | inactive | inactive |
| CNC(=O)COc1cc(C)c(C2CCN(CCCCNC(=O)c3ccc(-c4ccc(C(F)(F)F)cc4)cc3)CC2)cc1C | 72% (active) | 38% (inactive) | 4% (inactive) | 100% (active) | inactive | inactive | inactive | inactive |
| COc1ccccc1CNC(=O)CCn1c(=O)[nH]c2ccsc2c1=O | 75% (active) | -5% (inactive) | -7% (inactive) | 85% (active) | inactive | inactive | inactive | inactive |
| CN(C)CCN(C)Cc1ccc(-c2cccc(NC(=O)c3cccc(C#N)c3)c2)cc1 | 11% (inactive) | 23% (inactive) | -4% (inactive) | 94% (active) | inactive | inactive | inactive | inactive |
| O=C(NCCN1CCOCC1)c1csc(C2CCCN(C(=O)c3ccc(O)c(-c4cc(Cl)cc(Cl)c4)c3)C2)n1 (stereo not given) | 50% (active) | 12% (inactive) | 6% (inactive) | 97% (active) | inactive | inactive | inactive | inactive |
| Cc1cc(-c2cccc3c(C(=O)N4CCc5cc6nccc(N7CCN8CCC[C@H]8C7)c6cc54)cccc23)cc(C)n1 | 76% (active) | 13% (inactive) | -3% (inactive) | 97% (active) | inactive | inactive | inactive | inactive |
| Oc1ccc(Nc2nc(NCc3ccccc3)c3ccccc3n2)cc1 | 100% (active) | 33% (inactive) | 3% (inactive) | 101% (active) | inactive | inactive | inactive | inactive |
| Cc1cc(N[C@@H](Cc2ccccc2)C(=O)NCc2cccc(F)c2)nc(NCCc2ccc(F)cc2)n1 | 69% (active) | 0% (inactive) | -2% (inactive) | 99% (active) | inactive | inactive | inactive | inactive |
| CCOc1ccc(Br)cc1/C=C/C(=O)Nc1ccc2c(c1)CCCN(C)C2 | 17% (inactive) | 40% (inactive) | -1% (inactive) | 90% (active) | inactive | inactive | inactive | inactive |
| COc1ccccc1NC(=O)Nc1cccc(-c2ccc(-c3nc4ccc(C(F)(F)F)cc4[nH]3)cc2)c1 | 76% (active) | 28% (inactive) | 5% (inactive) | 100% (active) | inactive | inactive | inactive | inactive |
| CCOC(=O)CC[C@H](NC(=O)c1ccc(NS(=O)(=O)c2ccc(-c3cnc(N)[nH]c3=O)cc2)cc1)C(=O)OCC | 2% (inactive) | 5% (inactive) | 4% (inactive) | 95% (active) | inactive | inactive | inactive | inactive |
| CCCCNS(=O)(=O)c1ccc(NC(=O)c2cc([N+](=O)[O-])ccc2Cl)cc1 | 47% (inactive) | 12% (inactive) | -3% (inactive) | 92% (active) | inactive | inactive | inactive | inactive |
| CCOc1ccc(C(=O)Nc2ccc(-c3nc4ccccc4[nH]3)cc2)cc1[N+](=O)[O-] | 70% (active) | 22% (inactive) | 4% (inactive) | 100% (active) | inactive | inactive | inactive | inactive |
| CCN(CC1CCN(CC2(O)CCOCC2)CC1)c1cc(C)nc(Nc2ccc(Cl)cc2)n1 | 99% (active) | 34% (inactive) | -4% (inactive) | 101% (active) | inactive | inactive | inactive | inactive |
| COCCN(C)c1ccc(C(=O)Nc2ccccc2)cc1NS(=O)(=O)Cc1ccccc1 | 47% (inactive) | 2% (inactive) | -5% (inactive) | 92% (active) | inactive | inactive | inactive | inactive |
| CCN(CC)c1nc(Nc2cc(C)ccc2C)nc(Nc2ccccc2O)n1 | 99% (active) | -9% (inactive) | 2% (inactive) | 101% (active) | inactive | inactive | inactive | inactive |
| O=C(Cc1cccc2ccccc12)N1CCc2cc3nccc(N4CCN5CCC[C@H]5C4)c3cc21 | 99% (active) | 3% (inactive) | 2% (inactive) | 101% (active) | inactive | inactive | inactive | inactive |
| CN1CCN(CC(=O)Nc2ccc(-c3ccc(-c4nc5ccccc5[nH]4)s3)cc2)CC1 | 49% (inactive) | 12% (inactive) | -1% (inactive) | 101% (active) | inactive | inactive | inactive | inactive |
| Cc1nc(Nc2ccc(F)cc2)nc(N2CCc3cc(O)ccc3C2C)c1C (stereo not given) | 97% (active) | -5% (inactive) | -6% (inactive) | 99% (active) | inactive | inactive | inactive | inactive |
| COc1ccc(C2CC(c3ccccc3O)=NN2C(=O)c2ccco2)cc1OC (stereo not given) | 68% (active) | 11% (inactive) | 1% (inactive) | 96% (active) | inactive | inactive | inactive | inactive |
| Clc1ccc2c(NCc3ccccc3)ccnc2c1 | 100% (active) | 40% (inactive) | 1% (inactive) | 101% (active) | inactive | inactive | inactive | inactive |
| CN(C)Cc1cccc(CNC(=O)c2sccc2OCc2ccc(Cl)cc2)c1 | 88% (active) | 7% (inactive) | -6% (inactive) | 90% (active) | inactive | inactive | inactive | inactive |
| COc1ccc(CNC2CCN(C)CC2)cc1-c1ccc(S(=O)(=O)NC2CCC2)s1 | 94% (active) | 32% (inactive) | 5% (inactive) | 100% (active) | inactive | inactive | inactive | inactive |
| CC(C)C[C@H](NC(=O)c1cc2ccccc2s1)C(=O)N[C@H]1CCN(Cc2ccc(OCCCN(C)C)c(Cl)c2)C1 | 89% (active) | 83% (active) | 1% (inactive) | 100% (active) | inactive | inactive | inactive | inactive |
| COC(=O)c1ccc(C2OC3(C(=O)c4ccccc4C3=O)C(OC)=C2Cl)cc1C(C)=O (stereo not given) | 85% (active) | -3% (inactive) | -2% (inactive) | 99% (active) | inactive | inactive | inactive | inactive |
| O=C(Nc1ccc(OC2CCN(Cc3ccccc3)C2)c(Cl)c1)c1ccsc1 (stereo not given) | 75% (active) | 12% (inactive) | 1% (inactive) | 93% (active) | inactive | inactive | inactive | inactive |
| CC(C)(C)c1ccc(CN2CCC(NC(=O)c3ccc(-c4cccc(F)c4)s3)CC2)cc1 | 24% (inactive) | 35% (inactive) | 0% (inactive) | 92% (active) | inactive | inactive | inactive | inactive |
| O=C(Nc1ccc(F)cc1)NC1CCN(c2ccnc3ccccc23)C1 (stereo not given) | 2% (inactive) | 9% (inactive) | -2% (inactive) | 92% (active) | inactive | inactive | inactive | inactive |
| CCOC(=O)c1ccc(NC(=O)NCCCC2CCCN(CCCCCNC(=O)/C=C/c3ccc(Cl)c(Cl)c3)C2)cc1 (stereo not given) | 30% (inactive) | 14% (inactive) | -2% (inactive) | 96% (active) | inactive | inactive | inactive | inactive |
| Cc1cc(C(=O)N[C@H]2CCN(Cc3ccc(OCCCN(C)C)cc3)C2)ccc1Br | 62% (active) | 88% (active) | -4% (inactive) | 97% (active) | inactive | inactive | inactive | inactive |

— PubChem BioAssay
